Experimental data reported in the supplement of paper PMC10646978.
± gives the standard deviation.

Legend:
Conditions in all cases: modulator concentration 10 µM
[1] = tested on: RAW-Dual (murine macrophage reporter line); assay: NF-kB reporter (SEAP) activity fold change vs agonist alone; higher = enhanced NF-kB activity
Method in brief: (§1)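 In 384-well plates holding 50 000 RAW-Dual murine macrophage reporter cells per well, compound at 10 μM final was pre-incubated for 1 hour at 37 °C, after which a PRR agonist was added overnight. Supernatant SEAP read with QUANTI-Blue at 620 nm absorbance reported NF-κB, and Lucia luciferase read with QUANTI-Luc luminescence reported IRF. Fold change values come from dividing each reporter signal by the mean of agonist-only control wells on the same plate, averaged over replicate plates with propagated errors.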

[2] = tested on: RAW-Dual (murine macrophage reporter line); assay: IRF reporter (Lucia luciferase) activity fold change vs agonist alone; higher = enhanced IRF activity
Method in brief: as §1

[3] = tested on: RAW-Dual (murine macrophage reporter line); assay: viability score (confluency relative to resting cells, overnight) (fraction); higher = more viable, active = viable (0.7 or more)
Method in brief: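 Two confluency masks, generated with IncuCyte software over all imaged wells, were applied to IncuCyte images of RAW-Dual macrophages. The cells, in 384-well plates, had been exposed overnight to 10 μM final compound. The viability score is confluency as a fraction of resting cells, and a compound met the cutoff only with both masks above 70% of resting cells.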

[4] = agonist: CpG ODN 1826 0.5 ug/mL

Row | Structure (SMILES) | NF-kB reporter [1, 4] | NF-kB reporter ([1]; agonist: LPS 0.1 ug/mL) | NF-kB reporter ([1]; agonist: MPLA […]) | IRF reporter ([2]; agonist: 3'3'-cGAMP 10 ug/mL) | IRF reporter ([2]; agonist: LPS 0.1 ug/mL) | IRF reporter ([2]; agonist: MPLA […]) | viability score [3]
1 | COc1ccc(Cl)cc1C(=O)Nc1ccc(NC(=O)c2ccccc2)cc1 | 0.907 ± 0.079 | 1.12 ± 0.11 | 0.949 ± 0.057 | 0.937 ± 0.023 | 1.34 ± 0.2 | 1.09 ± 0.25 | 1.02 (active)
2 | CC(C)CC(C(=O)Nc1cccc(O)c1)N1C(=O)c2ccccc2C1=O (centres undefined) | 0.947 ± 0.076 | 1.04 ± 0.099 | 1.16 ± 0.083 | 1.04 ± 0.04 | 1.64 ± 0.15 | 1.63 ± 0.14 | 0.913 (active)
3 | S=C(NCc1ccc2c(c1)OCO2)N1CCN(c2ncnc3c2oc2ccccc23)CC1 | 0.943 ± 0.19 | 1.6 ± 0.5 | 2.24 ± 0.18 | 0.623 ± 0.021 | 1.35 ± 0.27 | 1.96 ± 0.42 | 0.958 (active)
4 | COc1ccc(Nc2nc(Nc3ccc(F)cc3)nc(N3CCOCC3)n2)cc1OC | 0.409 ± 0.059 | 1.61 ± 0.14 | 2.96 ± 0.16 | 0.413 ± 0.036 | 1.36 ± 0.17 | 2.15 ± 0.54 | 0.905 (active)
5 | Cc1ccc(C=NN=C(c2ccccc2)c2ccccc2)o1 | 0.796 ± 0.061 | 0.988 ± 0.076 | 1.05 ± 0.15 | 0.61 ± 0.028 | 0.975 ± 0.098 | 1.07 ± 0.2 | 1.02 (active)
6 | COc1ccccc1C=C(C#N)c1nc(-c2cc3cc(Br)ccc3oc2=O)cs1 | 0.951 ± 0.08 | 0.962 ± 0.075 | 0.943 ± 0.089 | 0.972 ± 0.069 | 1.31 ± 0.18 | 1.58 ± 0.27 | 1.02 (active)
7 | CN(C)CC/C=C1/c2ccccc2Sc2ccc(Cl)cc21 | 0.942 ± 0.058 | 1.02 ± 0.085 | 1.08 ± 0.078 | 0.925 ± 0.043 | 1.08 ± 0.19 | 1.23 ± 0.38 | 1.02 (active)
8 | C[C@@H](O[C@H]1OCCN(Cc2n[nH]c(=O)[nH]2)[C@H]1c1ccc(F)cc1)c1cc(C(F)(F)F)cc(C(F)(F)F)c1 | 0.545 ± 0.086 | 0.634 ± 0.031 | 0.806 ± 0.073 | 0.961 ± 0.045 | 1.29 ± 0.084 | 1.04 ± 0.09 | 1.02 (active)
9 | O=[N+]([O-])c1ccc2nc(Cl)sc2c1 | 1.71 ± 0.13 | 0.49 ± 0.039 | 0.338 ± 0.032 | 0.159 ± 0.02 | 0.223 ± 0.083 | 0.0921 ± 0.025 | 0.638 (inactive)
10 | COc1ccc(N(CC(=O)NCCSCc2cccc(Cl)c2)S(C)(=O)=O)cc1Cl | 0.917 ± 0.073 | 0.98 ± 0.065 | 0.831 ± 0.05 | 1.11 ± 0.031 | 1.08 ± 0.12 | 0.974 ± 0.098 | 1 (active)
11 | COc1ccc(C(=O)Nc2nc(C)c(C)s2)cc1OC | 0.904 ± 0.093 | 1.02 ± 0.056 | 0.994 ± 0.064 | 0.981 ± 0.024 | 1.55 ± 0.26 | 1.16 ± 0.27 | 1.01 (active)
12 | COC1(CNC(=O)C2CCN(S(C)(=O)=O)CC2)CCSC1 (centres undefined) | 0.879 ± 0.04 | 0.875 ± 0.076 | 1.07 ± 0.1 | 0.946 ± 0.074 | 1.08 ± 0.15 | 1.22 ± 0.34 | 0.97 (active)
